The results in this text go back to paper PMC7826789 (International Journal of Molecular Sciences, 2021).

SMILES strings stand for the structures.

In one experiment the test system is KDR.
With `COc1cc2nccc(Nc3ccc(OCc4ccc(NC(C)=O)cc4)cc3)c2cc1OC` [GW440135], the Kinases covered entry is listed as “KDR”.
In the case of `Cn1ccc2ncnc(Oc3ccc(NC(=O)Nc4ccccc4)cc3)c21` [TPKI-69], the Kinases covered result is reported as “KDR”.
On to `Cl.O=C(Nc1ccc(Oc2ccc3[nH]c(NC(=O)c4ccccc4)nc3c2)cc1)Nc1cc(C(F)(F)F)ccc1F` [GW709042A], for which the Kinases covered result was “KDR”.
As for `CN1CCN(C(=O)c2ccc(NC(=O)Nc3ccc(N(C)c4ccnc(Nc5ccc(CS(C)(=O)=O)cc5)n4)cc3)cc2)CC1.Cl` [GW830263A], the Kinases covered entry is “KDR”.
In the case of `COC(=O)Nc1nc2ccc(Oc3ccc(NC(=O)Nc4cc(C(F)(F)F)ccc4F)cc3)cc2s1.Cl` [GW693917A], the Kinases covered result is “KDR”.
As to `Cl.O=C(Nc1ccc(Oc2ccc3[nH]c(NC(=O)c4ccco4)nc3c2)cc1)Nc1cc(C(F)(F)F)ccc1F` [GW683134A], the Kinases covered result is “KDR”.
On the same count and under the same terms, the result for `Nc1ncnc2occ(-c3ccc(NC(=O)Nc4cc(C(F)(F)F)ccc4F)cc3)c12` [GW770249X] reads “KDR”.

Another experiment concerns KIT.
Take `Nc1n[nH]c2ncc(-c3ccccc3)cc12` [SB-517081]: the Kinases covered entry is reported as “KIT”.
For the molecule `CCS(=O)(=O)c1ccc(OC)c(Nc2ncc(-c3cccc(OC)c3)o2)c1` [GW580509X], the Kinases covered entry is recorded as “KIT”.
As for `O=C(Nc1ccccc1)Nc1cccc(Oc2ccc3nccn3n2)c1` [TPKI-39], the Kinases covered result is given as “KIT”.
In the case of `COc1cc2nccc(Nc3ccc(OCc4ccc(NC(C)=O)cc4)cc3)c2cc1OC` [GW440135], the Kinases covered result is reported as “KIT”.
Still for that read-out and setting: the result for `CCS(=O)(=O)c1ccc(OC)c(Nc2ncc(-c3cccc(F)c3)o2)c1` [GW621970X] reads “KIT”; that for `Cn1ccc2ncnc(Oc3ccc(NC(=O)Nc4ccccc4)cc3)c21` [TPKI-69], “KIT”; that for `Cl.O=C(Nc1ccc(Oc2ccc3[nH]c(NC(=O)c4ccco4)nc3c2)cc1)Nc1cc(C(F)(F)F)ccc1F` [GW683134A], “KIT”.
Same read-out and setting: the result for `Nc1ncnc2occ(-c3ccc(NC(=O)Nc4cc(C(F)(F)F)ccc4F)cc3)c12` [GW770249X] reads “KIT”.
With `C/C(Nc1ccc(S(N)(=O)=O)cc1)=C1/C(=O)Nc2ccccc21` [GW335962X], the Kinases covered result is recorded as “KIT”.

Another experiment relates to LRRK2.
As to `CNc1nc(Nc2ccc(C(=O)N3CCOCC3)cc2OC)nc2[nH]cc(Cl)c12` [JH-II-127], the Kinases covered result is “LRRK2”.
As for `O=C(Nc1cccnc1)c1cc(-c2ccnc(F)c2)ccc1OCc1ccccc1` [GSK2578215], the Kinases covered entry was “LRRK2”.
Take `CNc1nc(Nc2ccc(C(=O)N3CCOCC3)cc2OC)ncc1Cl` [HG-10-102-01]: the Kinases covered entry was “LRRK2”.
As to `C[C@@H]1CCNC(=O)c2cc3ccc(C(=O)Nc4nc5ccccc5n4CCCN(C)C)cc3n21` [BI00645435], the Kinases covered entry is listed as “LRRK2”.
